# In the library only some 1.4% were active in any assay of this set; here they are far more common.
# GRK2 aptamer HTS: compounds blocking aptamer binding on GRK2 – biochemical, human GRK2, bead flow cytometry, HTS, primary screen. Beta-adrenergic receptor kinase 1 (Homo sapiens), P25098. FAM-aptamer displacement from GRK2. inhibition of aptamer binding, % at 10 µM. actives 0.59% (n = 330,000). AID 488847, 2010;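 active means inhibition of aptamer binding above 40%, roughly 3 SD of noise, on plates passing a quality check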;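 further: median bead fluorescence of bound FAM aptamer so fluorescent compounds give negative values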
# Target sequence (P25098 whole entry, looked up): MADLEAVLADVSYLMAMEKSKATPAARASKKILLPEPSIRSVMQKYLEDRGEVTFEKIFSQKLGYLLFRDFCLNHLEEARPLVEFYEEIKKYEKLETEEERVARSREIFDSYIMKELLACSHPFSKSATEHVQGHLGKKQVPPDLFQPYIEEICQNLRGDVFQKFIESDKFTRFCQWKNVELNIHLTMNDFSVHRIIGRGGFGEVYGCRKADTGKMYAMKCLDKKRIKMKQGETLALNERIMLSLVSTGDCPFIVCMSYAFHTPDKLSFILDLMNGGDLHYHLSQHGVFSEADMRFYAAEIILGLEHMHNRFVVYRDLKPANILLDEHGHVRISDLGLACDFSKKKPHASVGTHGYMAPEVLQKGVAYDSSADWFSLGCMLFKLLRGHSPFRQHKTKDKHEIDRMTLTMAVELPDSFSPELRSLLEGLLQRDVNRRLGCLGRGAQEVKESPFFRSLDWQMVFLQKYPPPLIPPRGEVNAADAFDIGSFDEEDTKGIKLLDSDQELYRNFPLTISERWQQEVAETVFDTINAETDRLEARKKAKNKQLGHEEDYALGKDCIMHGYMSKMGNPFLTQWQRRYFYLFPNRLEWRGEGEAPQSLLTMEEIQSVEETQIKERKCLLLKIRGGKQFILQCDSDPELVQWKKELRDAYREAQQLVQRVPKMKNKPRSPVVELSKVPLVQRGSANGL
# VLA-4 inh: inhibition in human VLA-4 binding assay, primary screen, VLA-4 allosteric modulator project, MLPCN library, flow cytometry, VLA-4 expressing cells. inhibition, % (about 7 µM as worked out from the volumes in the protocol). Integrin alpha-4 (Homo sapiens), P13612. ligand binding flow cytometry. actives 0.2% (n = 330,000). AID 2557, 2010; in the data active means inhibition above about 50%
# APOBEC3A inh: APOBEC3A ssDNA deaminase inhibitors, primary screen, selectivity assay for APOBEC3G inhibitor project, biochemical, FAM/TAMRA oligo cleavage fluorescence; recombinant A3A, FAM/TAMRA ssDNA deamination fluorescence; inhibition, % at 20 µM; actives 0.41% (n = 330,000);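 active means at least 40% inhibition at 20 µM here, with at most 30% in a related deaminase screen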;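 further: plate controls were A3A with DMSO for no effect and wells lacking A3A enzyme for full effect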
# A3G deaminase: APOBEC3G DNA deaminase inhibitors, primary screen, biochemical, fluorescence, single-stranded DNA substrate, uHTS | actives 0.28% (n = 330,000) | recombinant A3G, ssDNA deamination FAM/TAMRA fluorescence | inhibition, % at 20 µM | DNA dC->dU-editing enzyme APOBEC-3G (Homo sapiens), Q9HC16 | AID 493012, 2011;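 active means inhibition of at least 40% at 20 µM, with no more than 30% in the related APOBEC3A deaminase screen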;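 further: plate controls were DMSO wells with A3G for no effect and wells lacking A3G enzyme for full effect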
# GRK2 inh confirm: GRK2 aptamer-displacing inhibitors, retest, confirmation, biochemical, cherry pick 1, bead flow cytometry. aptamer displacement, % at 10 µM. AID 504451, 2011. bead-bound GRK2, FAM-aptamer displacement. shares compounds with GRK2 aptamer HTS. actives 4% (n = 2,000);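 active means aptamer displacement above 40%, near three times the noise of non-fluorescent compounds, on plates passing quality checks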;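 further: negative values mostly reflect intrinsic compound fluorescence rather than true enhancement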
# Aptamer quench 1: fluorescent aptamer quenching in GRK2 counter-screen dose response; shares compounds with GRK2 aptamer HTS; Fluorescent RNA aptamer beads, flow cytometry; hits give high values; fluorescence change (kMESF span), kMESF (no concentration beside the values); 110 tested, under 10 active; AID 504521;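 active means compounds whose bead fluorescence drops by more than 37 kMESF across the dose range, marking them as dye quenchers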
# FAM quench CP1: aptamer fluorescence quenching in GRK2 counter-screen; AID 504580; Carboxyfluorescein RNA aptamer on beads, flow cytometry quenching; hits give low values; shares compounds with GRK2 aptamer HTS; 2,000 tested, under 10 active; fluorescence response (% of DMSO), % at 10 µM;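 active means compounds that quench the bead-bound fluorescent RNA probe, cutting fluorescence to under half of the solvent control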;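 further: counterscreen run without GRK2 so only probe quenching by compound is measured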
# GRK2 CP2: GRK2 aptamer-displacing inhibitors, hit retest, confirmation, biochemical, cherry pick 2, bead flow cytometry; bead-bound GRK2, FAM-aptamer displacement; inhibition of aptamer binding, % at 10 µM; shares compounds with GRK2 aptamer HTS; 360 tested, under 10 active;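 active means inhibition of aptamer binding above 40%, about triple the noise seen with nonglowing compounds, on plates passing quality control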;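 further: negative values mostly come from compounds that fluoresce themselves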
# Aptamer quench3: fluorescence quenching of FAM-labeled RNA aptamer, dose response, artefact control for GRK2 aptamer inhibitor project, biochemical, flow cytometry, cherry pick 2. 25 tested, under 10 active. change in fluorescence (kMESF span), kMESF (no concentration beside the values). Streptavidin beads. shares compounds with GRK2 aptamer HTS;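 active means compounds quenching the bead-bound labeled aptamer, with fluorescence dropping by more than 37 kMESF over the dose range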
# FAM quench SP: aptamer fluorescence quenching in GRK2 counter-screen. shares compounds with GRK2 aptamer HTS. carboxyfluorescein RNA aptamer beads, flow cytometry quenching; hits give low values. fluorescence response vs DMSO, % at 10 µM. 360 tested, under 10 active;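 active means response vs DMSO under 50%, meaning signal dropped by over half, treated as fluorescence quencher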;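 further: labelled aptamer on streptavidin beads without GRK2 as a quench counter-screen; 100% = bead fluorescence of DMSO wells and lower means quenching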
# FAM quench PS1: quenchers of FAM-labeled RNA aptamer fluorescence, dose response, artefact control for GRK2 aptamer binding project, biochemical, powder set 1, flow cytometry; AID 588496, 2011; shares compounds with GRK2 aptamer HTS; fluorescence ratio to DMSO, % at 11.1 µM; Bead-bound FAM RNA aptamer fluorescence quenching; hits give low values; 35 tested, under 10 active;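 active means compounds that dim the fluorescent label, raw bead signal shifting by over 33 units between lowest and highest dose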
# APOBEC3A confirm: APOBEC3A deaminase inhibitors, retest, confirmation, selectivity assay for APOBEC3G inhibitor project, biochemical, single concentration, fluorescence readout. AID 493151, 2011. inhibition, % at 20 µM. actives 63% (n = 1,400). recombinant A3A, ssDNA deaminase UDG fluorescence assay. shares compounds with APOBEC3A inh;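 active means inhibition reaching a set limit, 80% of the first screen's cutoff, at 20 µM in any replicate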;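 further: plate controls were DMSO wells with A3A for no effect and wells lacking A3A enzyme for full effect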
# UDG A3A counter: E. coli UDG inhibitors, confirmation, counter-screen for APOBEC3A inhibitor project, biochemical, single concentration, fluorescence, FAM/TAMRA oligo; inhibition, % at 20 µM; shares compounds with APOBEC3A inh; 1,000 tested, under 10 active; AID 504714, 2011; UDG counterscreen, FAM/TAMRA uracil oligo fluorescence; call rule not given here
# * hit, by the source's call; / = not tested or not shown.
SMILES,GRK2 aptamer HTS,VLA-4 inh,APOBEC3A inh,A3G deaminase,GRK2 inh confirm,FAM quench CP1,others
Cc1cc2ccccc2n1CCNC(=O)c1cccs1,98.0*,2.2,6.2,9.9,80.6*,88.2,Aptamer quench 1=27.9;FAM quench PS1=100.0
Cc1cc(NS(=O)(=O)c2ccc(NC(=O)CCCOc3ccccc3C)cc2)no1,0.0,5.9,-6.6,-13.2,/,/,
CN(C(=O)c1cccc(C#N)c1)c1nnc(-c2cnccn2)s1,0.0,-3.9,-24.0,-3.4,/,/,
COc1ccc(NC(=O)CCc2nc(-c3ccc(C)cc3)no2)cc1Cl,0.0,-1.6,0.1,1.9,/,/,
C/C(=N\NC(=O)c1ccccc1F)c1ccc2c(c1)Nc1ccccc1S2,1.0,29.0,-0.4,-4.6,/,/,
COc1ccc(NC(=O)CSc2nc3c([nH]c4ccccc43)c(=O)n2C)c(OC)c1,97.0*,4.5,-4.0,-6.9,/,/,GRK2 CP2=-0.5;FAM quench SP=96.0
O=C(NCc1ccncc1)C1COc2ccccc2O1 (stereo not drawn),0.0,-5.3,-0.1,-3.3,/,/,
CN1CCC(N(C)S(=O)(=O)c2ccc(NC(=O)COc3ccc(Cl)cc3)cc2)CC1,0.0,-3.8,2.6,1.5,/,/,
O=C(CSc1nnc(NC(=O)Cc2ccccc2)s1)NCc1ccco1,60.0*,11.1,2.4,0.2,-0.6,92.4,
CCNc1ccc(S(=O)(=O)N(C)C)cc1[N+](=O)[O-],66.0*,8.2,67.0*,20.7,-3.3,96.6,APOBEC3A confirm=53.6*
N#CC1=C(S)N(c2ccc(F)cc2)C(c2ccco2)NC1=O (stereo not drawn),0.0,1.4,0.4,-16.4,/,/,
COc1ccc(NC(=O)C2CSC(C)(C)N2C=O)cc1 (stereo not drawn),75.0*,9.2,-1.1,-4.4,-2.5,99.7,
O=P(c1ccccc1)(c1ccccc1)c1cc(S(=O)(=O)O)ccc1O,74.0*,7.5,83.4*,16.8,52.4*,98.4,Aptamer quench 1=1.5;APOBEC3A confirm=63.4*;UDG A3A counter=-1.9
CCc1sc(C(=O)Nc2ncccc2C)cc1C,2.0,-2.5,3.2,7.5,/,/,
O=C(/C=C/c1ccco1)OCC(=O)N1CCCCC1,76.0*,0.0,49.1*,14.0,47.6*,92.8,Aptamer quench 1=-2.7;APOBEC3A confirm=38.3*;UDG A3A counter=2.9
CCn1c(NC(=O)c2ccc(F)cc2)c2ccccc2nc1=O,1.0,7.4,-1.9,-5.5,/,/,
CCn1c(=O)cc(OCC(=O)NCCc2cccc(C)c2)c2ccccc21,0.0,7.1,0.4,-8.0,/,/,
COc1cccc(CC2(CO)CCCN(Cc3cn[nH]c3-c3ccc(F)cc3)C2)c1 (stereo not drawn),0.0,8.8,0.2,-5.2,-3.0,103.6,
Cc1cccc(NC(=O)CCCCCN2C(=O)[C@@H]3Cc4ccccc4CN3C2=O)c1,0.0,15.8,-2.5,-4.5,-0.8,98.3,
NS(=O)(=O)c1ccc(CCNC(=O)CCS(=O)(=O)c2ccc(Br)cc2)cc1,87.0*,20.1,45.7*,24.4,/,/,GRK2 CP2=74.3*;Aptamer quench3=2.7;FAM quench SP=101.0;FAM quench PS1=101.0;APOBEC3A confirm=40.3*
O=C(NCc1ccc(-c2nc3ccccc3s2)cc1)c1ccc(Br)o1,0.0,-3.1,0.1,-7.4,/,/,
O=C(Nc1cccc2ncccc12)c1ccccc1Cl,0.0,-1.2,35.7,15.5,/,/,
O=C(Cc1cccc2ccccc12)NNC(=O)c1cccs1,0.0,6.3,-2.2,-1.5,/,/,
O=C(O)CC(CC(=O)Nc1nncs1)c1ccccc1 (stereo not drawn),49.0*,8.4,-0.2,1.1,0.1,100.3,
O=S(=O)(O)c1cc(O)c2c(O)c(N=Nc3cc(Cl)ccc3O)c(S(=O)(=O)O)cc2c1,99.0*,-20.2,91.5*,22.3,70.0*,99.5,Aptamer quench 1=6.6;APOBEC3A confirm=90.0*;UDG A3A counter=2.9
SMILES,GRK2 aptamer HTS,VLA-4 inh,APOBEC3A inh,A3G deaminase,GRK2 inh confirm,FAM quench CP1,others
CCN(CC)c1ccc(/C=N/N2CC(=O)NC2=S)cc1,1.0,-5.6,-2.7,-6.6,/,/,
Cc1cc(=O)[nH]c(SCC(=O)NCc2ccco2)n1,54.0*,5.8,65.2*,18.1,94.4*,99.1,Aptamer quench 1=2.1;FAM quench PS1=100.0;APOBEC3A confirm=55.0*;UDG A3A counter=0.9
O=C1NC(=O)/C(=C\c2ccc(Br)o2)S1,90.0*,-9.3,55.3*,1.4,6.0,93.8,APOBEC3A confirm=22.2
O=C(CCS(=O)(=O)c1ccccc1)Nc1nncs1,54.0*,-1.6,9.9,4.7,5.8,101.2,
Cc1ccc(N(C)C(=O)CCNC(=O)Cn2cnc3ccccc3c2=O)cc1C,3.0,13.7,-1.4,8.7,/,/,
O=C(O)c1ccc(-c2ccc(/C=c3/sc4nc5ccccc5n4c3=O)o2)cc1Cl,80.0*,-53.6,97.0,82.2,60.1*,94.5,Aptamer quench 1=10.1
COCc1cc(C)nc(N/N=C/c2ccc(Cl)c(Cl)c2)c1C#N,85.0*,12.9,-0.6,-4.1,1.9,100.6,
O=C(Cn1c(=O)c2cccn2c2ccc(F)cc21)NCCCN1CCN(c2ccccc2F)CC1,0.0,1.8,-1.0,2.7,-32.3,98.2,

# From PubChem BioAssay
